# Several values for one entry are separate records, joined by “and”; a condition that tells them apart may be missing. Equal values may be shown once. Some structures have more than one record in an assay (separate samples or runs), and their calls can disagree. Activity calls are given as the source filed them. Rule for the calls: active = hit-call score of the fitted dose curve at least 0.9, where 1 is the maximum; inactive = score below 0.9.
# What was measured:
# [1] = read-out: Monokine induced gamma interferon (MIG), CXCL9 (gene 4283); experiment: BSK_KF3CT_MIG: BioMAP Diversity Plus: KF3CT Assay for Monokine induced gamma interferon (MIG) Biomarker Activity (AID 2284248); conditions: primary human keratinocytes with fibroblasts
# In short: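 The assay uses a co-culture of human keratinocytes and foreskin fibroblasts. Measurement occurs 24 hours after dosing, with MIG detected by ELISA and the DMSO control as baseline.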
# [2] = read-out: Collagen I, COL1A1 (gene 1277); experiment: BSK_hDFCGF_CollagenI: BioMAP Diversity Plus: hDFCGF Assay for Collagen I Biomarker Activity (AID 2284250); conditions: primary human foreskin fibroblasts
# In short: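 Collagen I quantified by ELISA 24 h after chemical dosing of human dermal fibroblast primary cells, with parallel SRB staining (0.1%, TCA-fixed, 560 nm) for overt cytotoxicity.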
# [3] = read-out: Interferon-inducible T-cell alpha chemoattractant (ITAC), CXCL11 (gene 6373); experiment: BSK_hDFCGF_ITAC: BioMAP Diversity Plus: hDFCGF Assay for Interferon-inducible T-cell alpha chemoattractant (ITAC) Biomarker Activity (AID 2284251); conditions: primary human foreskin fibroblasts
# In short: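 I-TAC levels were read by ELISA on human dermal foreskin fibroblast primary cultures 24 h after dosing, analysed against DMSO in the positive direction. Cytotoxicity was assessed alongside by sulforhodamine B total-protein staining.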
# [4] = read-out: Plasminogen activator inhibitor-1 (PAI1), SERPINE1 (gene 5054); experiment: BSK_KF3CT_PAI1: BioMAP Diversity Plus: KF3CT Assay for Plasminogen activator inhibitor-1 (PAI1) Biomarker Activity (AID 2284252); conditions: primary human keratinocytes with fibroblasts
# In short: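 PAI-1 levels quantified by ELISA after 24 h compound exposure of primary human skin keratinocytes co-cultured with fibroblasts. Activity is the gain relative to DMSO; cytotoxicity tracked in parallel cultures via SRB staining.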
# [5] = read-out: Interleukin-8 (IL8), CXCL8 (gene 3576); experiment: BSK_KF3CT_IL8: BioMAP Diversity Plus: KF3CT Assay for Interleukin-8 (IL8) Biomarker Activity (AID 2284254); conditions: primary human keratinocytes with fibroblasts
# In short: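 ELISA detection of IL-8 from a human skin co-culture, keratinocytes with foreskin fibroblasts, at 24 h following chemical exposure, with gain of signal scored against DMSO controls.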
# [6] = read-out: Intercellular Adhesion Molecule 1 (ICAM1), ICAM1 (gene 3383); experiment: BSK_BE3C_ICAM1: BioMAP Diversity Plus: BE3C Assay for Intercellular Adhesion Molecule 1 (ICAM1) Biomarker Activity (AID 2284278); conditions: primary human bronchial epithelial cells;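 note: cell-surface ICAM-1 protein level quantified by ELISA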
# In short: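 ICAM-1 quantified by ELISA and fitted against DMSO baseline, 24 h post-dosing in BE3C cultures of primary human lung bronchial epithelial cells. Cytotoxicity checked in parallel cultures by total protein SRB staining.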
# [7] = read-out: Interferon-inducible T-cell alpha chemoattractant (ITAC), CXCL11 (gene 6373); experiment: BSK_BE3C_ITAC: BioMAP Diversity Plus: BE3C Assay for Interferon-inducible T-cell alpha chemoattractant (ITAC) Biomarker Activity (AID 2284279); conditions: primary human bronchial epithelial cells
# In short: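 Steps: dose human bronchial epithelial cells with chemical; incubate 24 h; measure I-TAC by ELISA; fit endpoint in positive direction against DMSO control. Cytotoxicity was checked in parallel cultures by SRB staining at harvest.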
# [8] = read-out: Interleukin-8 (IL8), CXCL8 (gene 3576); experiment: BSK_BE3C_IL8: BioMAP Diversity Plus: BE3C Assay for Interleukin-8 (IL8) Biomarker Activity (AID 2284280); conditions: primary human bronchial epithelial cells
# In short: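 Primary human bronchial epithelial cells (BE3C system) were exposed to test chemical for 24 h, and IL-8 levels were then measured by ELISA. Activity was fitted in the positive (gain-of-signal) direction against a DMSO negative-control baseline.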
# [9] = read-out: Epidermal growth factor receptor (EGFR), EGFR (gene 1956); experiment: BSK_BE3C_EGFR: BioMAP Diversity Plus: BE3C Assay for Epidermal growth factor receptor (EGFR) Biomarker Activity (AID 2284281); conditions: primary human bronchial epithelial cells
# In short: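 Human primary bronchial epithelial cells were exposed to compound for 24 h, and cell-surface EGFR was then quantified by ELISA. Activity was fitted in the positive direction against the DMSO vehicle baseline.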
# [10] = read-out: Interleukin 17F (IL17F), IL17F (gene 112744); experiment: BSK_BT_xIL17F: BioMAP Diversity Plus: BT Assay for Interleukin 17F (IL17F) Biomarker Activity (AID 2284243); conditions: primary human B cells with PBMC
# In short: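 Measures secreted IL-17F from a human B cell plus PBMC co-culture at 24 h post-dose by Luminex xMAP, with DMSO defining baseline activity.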
# [11] = read-out: Actin alpha 1 (ACTA1), ACTA1 (gene 58); experiment: BSK_MyoF_ACTA1: BioMAP Diversity Plus: MyoF Assay for Actin alpha 1 (ACTA1) Biomarker Activity (AID 2284244); conditions: primary human lung fibroblasts
# In short: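 alpha-SMA levels read by ELISA against DMSO baseline, 24 h post-dose, in primary human lung fibroblasts. Parallel cultures stained with 0.1% SRB after 10% TCA fixation (560 nm) to flag overt cytotoxicity.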
# [12] = read-out: Interleukin 2 (IL2), IL2 (gene 3558); experiment: BSK_BT_xIL2: BioMAP Diversity Plus: BT Assay for Interleukin 2 (IL2) Biomarker Activity (AID 2284245); conditions: primary human B cells with PBMC
# In short: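 Secreted IL-2 was read by Luminex xMAP from B cells co-cultured with PBMC (human primary) 24 h post-dosing; activity was analysed as gain of signal relative to DMSO vehicle.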
# [13] = read-out: Basic fibroblast growth factor (bFGF), FGF2 (gene 2247); experiment: BSK_MyoF_bFGF: BioMAP Diversity Plus: MyoF Assay for Basic fibroblast growth factor (bFGF) Biomarker Activity (AID 2284246); conditions: primary human lung fibroblasts
# In short: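 bFGF was measured by ELISA in primary human lung fibroblasts 24 h after chemical addition. Signal was analysed as positive-direction change relative to DMSO baseline.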
# [14] = read-out: Collagen IV, COL4A1 (gene 1282); experiment: BSK_MyoF_CollagenIV: BioMAP Diversity Plus: MyoF Assay for Collagen IV Biomarker Activity (AID 2284247); conditions: primary human lung fibroblasts
# In short: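 Collagen IV quantified by ELISA in human lung fibroblast cultures 24 h after chemical treatment, with DMSO as baseline. Parallel SRB staining (0.1% SRB after TCA fixation, 560 nm) flags overt cytotoxicity.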
# [15] = read-out: Plasminogen activator inhibitor-1 (PAI1), SERPINE1 (gene 5054); experiment: BSK_MyoF_PAI1: BioMAP Diversity Plus: MyoF Assay for Plasminogen activator inhibitor-1 (PAI1) Biomarker Activity (AID 2284256); conditions: primary human lung fibroblasts;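 for outcome: PAI-1 protein level measured by ELISA in fibroblast cultures; PAI-1 read 24 h after compound addition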
# In short: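 Activity reflects increased PAI-1, determined by ELISA and compared with DMSO, in human lung fibroblasts treated for 24 h.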
# Decorin, DCN (gene 1634) = experiment: BSK_MyoF_Decorin: BioMAP Diversity Plus: MyoF Assay for Decorin Biomarker Activity (AID 2284265); conditions: primary human lung fibroblasts
# In short: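 Lung fibroblast cultures, 24 h chemical exposure. Decorin by ELISA, positive fitting direction, DMSO baseline.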
# [16] = BSK_MyoF_SRB: Viability Assessment in the BioMAP Diversity Plus: MyoF Assay (AID 2284267); conditions: primary human lung fibroblasts;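 note: total protein by SRB absorbance in parallel cultures as cytotoxicity measure; cells assessed 24 h after compound addition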
# In short: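 Cytotoxicity read-out: after 10% TCA fixation, parallel human lung fibroblast cultures were stained with 0.1% SRB at 24 h post-dosing and read at 560 nm; DMSO served as baseline.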
# [17] = read-out: Matrix Metallopeptidase 1 (MMP1), MMP1 (gene 4312); experiment: BSK_MyoF_MMP1: BioMAP Diversity Plus: MyoF Assay for Matrix Metallopeptidase 1 (MMP1) Biomarker Activity (AID 2284268); conditions: primary human lung fibroblasts
# In short: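 MMP1 measured by ELISA 24 h after dosing primary human lung fibroblasts; cytotoxicity checked in parallel cultures by sulforhodamine B total-protein staining read at 560 nm.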
# [18] = read-out: TIMP metallopeptidase inhibitor 1 (TIMP1), TIMP1 (gene 7076); experiment: BSK_MyoF_TIMP1: BioMAP Diversity Plus: MyoF Assay for TIMP metallopeptidase inhibitor 1 (TIMP1) Biomarker Activity (AID 2284269); conditions: primary human lung fibroblasts
# In short: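 Primary human lung fibroblasts, MyoF multiplex system; chemical exposure 24 h; TIMP-1 by ELISA; positive fitting direction vs DMSO control.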
compound,measurement,setting,value
CC1(C)CCC[C@]2(C)[C@H]3CCO[C@]3(C)CC[C@@H]12,AC50,[1],36.6 µM (active) and 36.2 µM (active)
same,AC50,[2],18.7 µM (active)
same,outcome,[2],inactive
same,AC50,[3],30.5 µM (active) and 30.9 µM (active)
same,AC50,[4],34.7 µM (active) and 34.6 µM (active)
same,AC50,[5],36.8 µM (active) and 31.3 µM (active)
same,outcome,[6],inactive
same,outcome,[7],inactive
same,AC50,[8],27 µM (active)
same,outcome,[8],inactive
same,AC50,[9],33.1 µM (active)
same,outcome,[9],inactive
CN(C)C(=O)Nc1ccc(Oc2ccc(Cl)cc2)cc1,outcome,[10],inactive
same,outcome,[11],inactive
same,AC50,[12],20 µM (active)
same,outcome,[13],inactive
same,outcome,[14],inactive
same,AC50,[15],0.016 µM (active)
same,outcome,"Decorin, DCN (gene 1634)",inactive
same,outcome,[16],inactive
same,outcome,[17],inactive
same,outcome,[18],inactive
CC(=O)Nc1ccc(C(=O)CCl)cc1,AC50,[10],3.15 µM (active)
same,AC50,[11],20 µM (active)
same,AC50,[12],5.57 µM (active)
same,AC50,[13],32.5 µM (active)
same,AC50,[14],16.9 µM (active)
same,AC50,[15],13.7 µM (active)
same,outcome,"Decorin, DCN (gene 1634)",inactive
same,AC50,[16],29.3 µM (active)
same,outcome,[17],inactive
same,AC50,[18],34.5 µM (active)
O=C(Nc1ccc2c(O)c(N=Nc3ccc(N=Nc4ccc(S(=O)(=O)O)cc4)cc3)c(S(=O)(=O)O)cc2c1)c1ccccc1,outcome,[1],inactive
same,outcome,[2],inactive
same,AC50,[3],32.3 µM (active) and 27.1 µM (active)
same,outcome,[4],inactive
same,outcome,[5],inactive
same,outcome,[6],inactive
same,AC50,[7],30.4 µM (active) and 20 µM (active)
same,outcome,[8],inactive
same,outcome,[9],inactive
CCN(CC)C(=O)N(CC)CC,outcome,[10],inactive
same,outcome,[11],inactive
same,outcome,[12],inactive
same,outcome,[13],inactive
same,outcome,[14],inactive
same,outcome,[15],inactive
same,outcome,"Decorin, DCN (gene 1634)",inactive
same,outcome,[16],inactive
same,outcome,[17],inactive
same,outcome,[18],inactive
CC(CN=Cc1ccccc1O)N=Cc1ccccc1O (centres undefined),outcome,[1],inactive
same,outcome,[2],inactive
same,outcome,[3],inactive
same,outcome,[4],inactive
same,outcome,[5],inactive
same,outcome,[6],inactive
same,outcome,[7],inactive
same,outcome,[8],inactive
same,outcome,[9],inactive
c1ccc2cc(Nc3ccc(Nc4ccc5ccccc5c4)cc3)ccc2c1,outcome,[10],inactive
same,outcome,[11],inactive
same,outcome,[12],inactive
same,outcome,[13],inactive
same,outcome,[14],inactive
same,outcome,[15],inactive
same,outcome,"Decorin, DCN (gene 1634)",inactive
same,outcome,[16],inactive
same,outcome,[17],inactive
same,outcome,[18],inactive
O=C1OC2(c3ccccc31)c1ccc(O)c(Br)c1Oc1c2ccc(O)c1Br,outcome,[10],inactive
same,outcome,[11],inactive
same,outcome,[12],inactive
same,outcome,[13],inactive
same,AC50,[14],4.52 µM (active)
same,AC50,[15],9.25 µM (active)
same,outcome,"Decorin, DCN (gene 1634)",inactive
same,outcome,[16],inactive
same,outcome,[17],inactive
same,outcome,[18],inactive
CC(C)(C)CC(C)(C)c1ccc(OCCOCC[N+](C)(C)Cc2ccccc2)cc1,AC50,[10],8.64 µM (active)
same,AC50,[11],8.1 µM (active)
same,AC50,[12],6.28 µM (active)
same,AC50,[13],8.49 µM (active)
same,AC50,[14],8.51 µM (active)
same,AC50,[15],5 µM (active)
same,outcome,"Decorin, DCN (gene 1634)",inactive
same,AC50,[16],7.98 µM (active)
same,outcome,[17],inactive
same,AC50,[18],5 µM (active)
CSCCC=O,outcome,[10],inactive
same,outcome,[11],inactive
same,outcome,[12],inactive
same,outcome,[13],inactive
same,outcome,[14],inactive
same,outcome,[15],inactive
same,outcome,"Decorin, DCN (gene 1634)",inactive
same,outcome,[16],inactive
same,outcome,[17],inactive
same,outcome,[18],inactive
CC=Cc1ccc(OCC)c(O)c1,outcome,[10],inactive
same,outcome,[11],inactive
same,outcome,[12],inactive
same,outcome,[13],inactive
same,outcome,[14],inactive
same,outcome,[15],inactive
same,outcome,"Decorin, DCN (gene 1634)",inactive
same,outcome,[16],inactive
same,outcome,[17],inactive
same,outcome,[18],inactive
C=CC(C)(O)CCC=C(C)C (centres undefined),outcome,[1],inactive
same,outcome,[2],inactive
same,outcome,[3],inactive
same,outcome,[4],inactive
same,outcome,[5],inactive
same,outcome,[6],inactive
same,outcome,[7],inactive
same,outcome,[8],inactive
same,outcome,[9],inactive

# Reference: PubChem BioAssay (EPA / NIEHS)
